# Source: PubChem (several laboratories)
# DTT redox prof: compounds producing H2O2 with reducing agent – biochemical, NIH compound library profiling, artefact control for MLSCN library redox annotation, primary screen. DTT-dependent redox cycling H2O2, phenol red/HRP absorbance; 100% = 100 µM peroxide control, 0% = buffer. 0.03% of 200,000 active. activation, % at 10 µM;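 active = activation of at least 50% relative to the plate's high and low controls in the primary single-dose screen; inactive = activation below 50%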;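 note: compound incubated with DTT at 0.8 mM final as the reducing agent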
# Arbovirus inh: antivirals against arbovirus infection, primary screen, cell-based, full library, 10K replicate subset; arbovirus infection cell-based antiviral screen; inhibition, % at 10 µM; 0.37% of 200,000 active; AID 1251, 2008; in the data active = inhibition above about 30%
# S1P4 antagonist: S1P4 receptor antagonists, primary screen, cell-based; S1P4-expressing cells, antagonist mode, reporter read-out; inhibition, % at 4.98 µM; 0.26% of 220,000 active; in the data active = inhibition above about 29%;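 note: 0% = wells stimulated with agonist and 100% = vehicle wells without agonist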
# p97 inhibitor: inhibitors of human p97 ATPase, primary screen, biochemical; Transitional endoplasmic reticulum ATPase (Homo sapiens), P55072; recombinant p97 ATPase, Kinase-Glo ATP luminescence, 3 h; inhibition, % at 8 µM; 0.42% of 220,000 active; AID 1481, 2009; in the data active = inhibition above about 15%;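 note: 0% = DMSO vehicle and 100% = wells lacking enzyme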
# Target sequence (P55072 whole entry, looked up): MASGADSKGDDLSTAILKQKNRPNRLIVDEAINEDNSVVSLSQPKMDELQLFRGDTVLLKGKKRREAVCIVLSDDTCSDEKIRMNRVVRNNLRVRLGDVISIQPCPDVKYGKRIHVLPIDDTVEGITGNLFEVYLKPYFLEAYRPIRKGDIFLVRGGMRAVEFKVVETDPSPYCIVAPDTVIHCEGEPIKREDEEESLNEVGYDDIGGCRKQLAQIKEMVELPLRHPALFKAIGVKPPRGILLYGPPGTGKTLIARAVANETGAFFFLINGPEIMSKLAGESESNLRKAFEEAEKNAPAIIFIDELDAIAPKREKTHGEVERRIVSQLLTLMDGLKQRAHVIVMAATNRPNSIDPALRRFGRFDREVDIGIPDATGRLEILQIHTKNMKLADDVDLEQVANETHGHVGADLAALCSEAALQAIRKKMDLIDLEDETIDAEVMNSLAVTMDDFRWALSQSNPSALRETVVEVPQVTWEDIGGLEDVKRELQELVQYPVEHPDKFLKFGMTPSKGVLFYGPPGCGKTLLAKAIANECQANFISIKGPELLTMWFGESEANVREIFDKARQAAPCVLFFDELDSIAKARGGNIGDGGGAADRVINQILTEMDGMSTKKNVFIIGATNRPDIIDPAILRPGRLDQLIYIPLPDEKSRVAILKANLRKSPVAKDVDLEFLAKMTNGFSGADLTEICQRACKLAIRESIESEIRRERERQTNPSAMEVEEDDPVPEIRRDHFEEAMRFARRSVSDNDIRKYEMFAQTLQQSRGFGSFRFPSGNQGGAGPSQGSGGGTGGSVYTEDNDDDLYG
# S1P3 antagonist: S1P3 receptor antagonists, primary screen, cell-based. Sphingosine 1-phosphate receptor 3 (Homo sapiens), Q99500. CHO S1P3 NFAT-BLA reporter, FRET fluorescence, antagonist mode. inhibition, % at 4.98 µM. AID 485, 2006. 0.27% of 170,000 active;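 active = inhibition above the plate cutoff, the mean inhibition of test wells on that plate plus 3 SD, cut at about 28% in these data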;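 note: cells challenged with S1P at its EC80 of 0.8 µM; blue over green emission ratio from cleaved BLA substrate after 4 h stimulation; 0% = S1P-stimulated wells and 100% = unstimulated DMSO-only wells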
# S1P4 ag: S1P4 receptor agonists, primary screen, cell-based. activation, % at 4.98 µM. S1P4-expressing cell line, agonist reporter assay. Sphingosine 1-phosphate receptor 4 (Homo sapiens), O95977. 0.35% of 220,000 active; in the data active = activation above about 11%;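 note: 0% = DMSO vehicle and 100% = reference agonist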
# Numbers without * were called inactive; nt = no result shown. Sampled rows, rich in hits. Any-hit rate of the full collection: about 1.6%.
SMILES,DTT redox prof,Arbovirus inh,S1P4 antagonist,p97 inhibitor,S1P3 antagonist,S1P4 ag
COc1ccc(OC)c(NC(=O)c2cc(-c3ccc(C)cc3O)n[nH]2)c1,0,31*,10,3,14,1
c1ccc(CSc2ccc(-c3cccnc3)nn2)nc1,0,30*,-8,0,-10,2
Cc1noc(C)c1S(=O)(=O)N(C)CC(=O)Nc1ccc(F)cc1,0,5,-10,2,nt,0
O=C(Nc1nc(-c2ccccc2)ns1)c1cccs1,-1,30*,-4,-2,-21,2
COc1ccccc1NC(=O)CSc1nc2ccccc2cc1Cc1ccccc1,5,-12,-23,-10,nt,-2
CC(NC(=O)c1ccc(N(C)C)cc1)C1CC2CCC1C2 (stereo unspecified),0,12,34*,-3,nt,1
CCOC(=O)N=Nc1c(O)n(CC(=O)OC)c2ccccc12,0,-1,-4,-6,-12,-1
CC(=O)C1=C(C)Nc2ncnn2C1c1ccc(Cl)cc1 (stereo unspecified),-1,4,-5,1,81*,5
Cc1c(Br)c(=O)[nH]c(=O)n1COCc1ccccc1,-2,9,-35,5,7,0
NC(=O)Cc1ncc(C(F)(F)F)cc1Cl,1,4,-12,2,3,-1
COCCCn1c(N)c(-c2nc3ccccc3n2C)c2nc3ccccc3nc21,0,44*,19,-2,nt,-5
COc1ccccc1NC(=O)CN1CCC(n2nnc3cc(F)ccc32)CC1,0,4,-11,6,-2,0
CC(C)CN(CC(C)C)c1nc(N)c(C#N)c(CC#N)c1C#N,-3,4,9,2,94*,1
CCOC(=O)C1=C(Cc2ccc(F)cc2)C(=O)c2ccccc2C1=O,0,3,18,2,nt,-1
C=CCOc1c(Br)cc(/C=N/Nc2ccc(C(=O)O)cc2)cc1OCC,0,31*,-9,-2,1,1
COc1ccccc1C(=O)NNC(=O)c1ccc(NC(=O)CC(C)C)cc1,-1,3,-5,4,-12,3
O=C(N/N=C/c1cn(Cc2ccccc2)c2ccccc12)c1ccncc1,-1,-5,-5,3,-11,-1
COc1ccc(C2C=C(c3ccc(Cl)cc3)Nc3nc(NC(C)=O)nn32)cc1 (stereo unspecified),-1,9,8,3,nt,2
Cc1ccc(NC(=O)NNC(=O)Cn2nc(-c3ccccc3)c(-c3ccccc3)c(C#N)c2=O)cc1,-4,-16,-23,15*,nt,2
CC(Nc1ccc(Cl)cc1)c1cc(Cl)ccc1O (stereo unspecified),-1,-32,-2,-4,nt,1
O=c1[nH]c(=O)n(C(c2ccccc2)c2ccccc2)cc1Br,0,32*,-12,4,-5,1
O=C(CCn1cccc1)NCc1ccccc1,0,1,3,3,-27,1
O=c1[nH]cnc2c1ncn2[C@@H]1O[C@H](CO)[C@@H](O)[C@H]1O,0,11,-12,7,-4,24*
C=CCN=C(NC#N)SCC(=O)c1cccc(OC)c1,1,9,-9,10,-4,0
COc1ccc(C(=O)NNC(=O)c2ccc(S(=O)(=O)N3CCCCC3)cc2)cc1,0,7,-13,5,1,2
SMILES,DTT redox prof,Arbovirus inh,S1P4 antagonist,p97 inhibitor,S1P3 antagonist,S1P4 ag
COc1cccc(CN=C2Nc3ccccc3CS2)c1,0,30*,-11,4,-11,2
CCOC(=O)CC1=NS(=O)(=O)c2ccccc2N1,0,77*,-24,4,-43,0
N#CCSc1nc(N)c(C#N)c(C2CCCCC2)c1C#N,2,34*,-16,2,2,4
Cc1nc(S/C(=C/c2ccc(-c3cccc(Cl)c3)o2)C(=O)O)n[nH]1,2,33*,-15,5,nt,0
Cc1cc[n+](C(C)C(=O)c2ccc(-c3ccccc3)cc2)cc1 (stereo unspecified),-1,1,-7,2,-6,0
COc1ccc(N=Nc2nc(-c3ccccc3)c(-c3ccccc3)[nH]2)cc1,0,4,-13,-2,6,1
CC(=O)Nc1ccc(NC(=O)Cc2sc(-c3cccnc3)nc2-c2ccc(C)cc2)cc1,0,-3,3,15*,9,2
CC1=NN(Cc2ccccc2)C(=O)C1C(c1ccccc1)C(C#N)C#N (stereo unspecified),2,1,-3,1,nt,0
CC(Nc1ccc(Br)cn1)c1cc(Cl)ccc1O (stereo unspecified),0,-22,8,-7,67*,3
CC(C)S(=O)(=O)c1nsc2nc(=O)c(/C=C3\C=Nc4ccccc43)c(N)n12,-1,37*,-1,11,5,1
Cc1nc2ccccn2c1C(=O)N=Nc1c(O)[nH]c2ccccc12,0,-5,-37,6,-9,0
COc1ccc(Oc2ccc(S(=O)(=O)N3CCCCC3)cc2S(=O)(=O)N2CCCCC2)cc1,nt,36*,-1,5,5,0
O=C(/C=C/c1ccccc1)Nc1scc(-c2ccccc2)c1C(=O)O,2,73*,11,6,1,-2
Cc1ccc(C)n1-n1c(C)nc2sc(-c3ccccc3)cc2c1=O,-4,10,8,1,55*,-3
O=C(Nc1ccc(Cl)cc1)Nc1ccccc1Sc1ncc([N+](=O)[O-])s1,nt,nt,13,11,2,1
CC1Cc2ccccc2N1C(=O)Cn1c(=O)oc2cc(S(=O)(=O)N3CCCCC3)ccc21 (stereo unspecified),-1,-11,-4,5,81*,-1
COC(=O)c1c(N(S(C)(=O)=O)S(C)(=O)=O)sc2c1CCN(c1ncc(C(F)(F)F)cc1Cl)C2,1,48*,-18,3,nt,2
Cc1ccc2c(c1)c(Sc1ccccc1)c(CC(=O)O)n2C,0,31*,-11,-3,2,0
CCc1nnc(NC(=O)CSc2nnc(-c3cc4ccccc4cc3O)n2CCOC)s1,-1,5,-15,17*,9,0
COc1ccccc1NC(=O)CN1CCC(n2c(C)nc3cc(F)ccc32)CC1,0,33*,-17,7,12,-1
O=C(Nc1nc2cc3c(cc2s1)OCO3)c1ccco1,nt,nt,-10,-12,1,0
